Test results reported in the OligoGym collection.
Note: reference of the scale not given here.

The sequences below were run against MTG1 (assay: pooled miR-30 sensor sort-seq; sequence = guide strand). Conditions: shRNA.
For TATAGCTTTAACTCCTTCTGAG, the sensor-assay potency score (higher = more potent) was -0.0288. Sequence TAAGTGTTGCATAATTTTCTGC has a sensor-assay potency score (higher = more potent) of 0.0697. For TTTGTTGAGGGTGTACAGCAGG, the sensor-assay potency score (higher = more potent) was -0.227.

These sequences were tested against MTMR14 in the same assay as above. Conditions: shRNA.
TTCGTGTTTGGAATCACGCTGA showed a sensor-assay potency score (higher = more potent) of 0.52. TTTGGAATCACGCTGAAACAGT gave a sensor-assay potency score (higher = more potent) of -0.856. With TGACAGGTATCGAAGCAGCTTG the sensor-assay potency score (higher = more potent) was -1.11. For TTGTCCACCTTCTCAGAGGAGG, the sensor-assay potency score (higher = more potent) was -1.29. Sequence TCGAAGAGCACAGTCCTCCTCC has a sensor-assay potency score (higher = more potent) of -0.118. With TATTTGACTGACAGGTATCGAA the sensor-assay potency score (higher = more potent) was -0.898. In the case of TTATTTTGTGATCTGTGTCAAA, the sensor-assay potency score (higher = more potent) is reported as -0.837. Sequence TGAAACAGTAGTCTCGGCCAAA has a sensor-assay potency score (higher = more potent) of -1.3. TGAGATACAGTGTACCAGCAGC was tested, and the sensor-assay potency score (higher = more potent) was -0.892. Work on TTTGTGATCTGTGTCAAACTGC yielded a sensor-assay potency score (higher = more potent) of 0.417. Sequence TTTGCTGAGCCGATCTACCAAC has a sensor-assay potency score (higher = more potent) of -1.14. With TTGAACAGGATTACTGGGCAGA the sensor-assay potency score (higher = more potent) was -0.111.

These sequences were tested against MTOR in the same assay as above. Conditions: shRNA.
TTATTCTGATACAACATGGTGT was tested, and the sensor-assay potency score (higher = more potent) was 0.00722. Sequence TATAATTGGTTCTTCGGTCAAA has a sensor-assay potency score (higher = more potent) of -0.45. Sequence TAGGAATCCGTCCTCGTTCGGG has a sensor-assay potency score (higher = more potent) of -0.165. With TCTCTGGAAACTTCTCTCGGGT the sensor-assay potency score (higher = more potent) was -0.556. For TTGAGTATTTGTTCTGCTCATA, the sensor-assay potency score (higher = more potent) was -0.623. TTCTCTGGAAACTTCTCTCGGG showed a sensor-assay potency score (higher = more potent) of -0.303. Sequence TTTTGGGGAAACATATTGCAGC has a sensor-assay potency score (higher = more potent) of -1.1. Work on ATAGCATTGGTCAACATTCTTG yielded a sensor-assay potency score (higher = more potent) of -0.775. Sequence TTTGGTATTTGTGTCCATCAGC has a sensor-assay potency score (higher = more potent) of -0.533. TAAATCTCGACCATAGGCCTGA showed a sensor-assay potency score (higher = more potent) of 0.425. With TTGTTGGCTGCATTGTGCCGGG the sensor-assay potency score (higher = more potent) was -0.403. In the case of TTCTTCTCCCTGTAGTCCCGGA, the sensor-assay potency score (higher = more potent) is reported as -0.437. Work on TTAGAAGGAAAACAAACTCATG yielded a sensor-assay potency score (higher = more potent) of -1.25. Work on TTACTATGTTTCACTGTCCTGG yielded a sensor-assay potency score (higher = more potent) of -0.25. TTTGTGTCCATCAGCCTCCAGT showed a sensor-assay potency score (higher = more potent) of -0.591. TTTAGTTGAGTATTTGTTCTGC was tested, and the sensor-assay potency score (higher = more potent) was 0.462. TTAGAAGCCACTGTCAGTGGGT was tested, and the sensor-assay potency score (higher = more potent) was 0.584. TTGGGTCTCATCATTAACCAGG gave a sensor-assay potency score (higher = more potent) of -0.739. In the case of TTGACCACTGAAAACATCCCAG, the sensor-assay potency score (higher = more potent) is reported as 0.0557. Work on TTTGATGAGCAGCTCAACTTGC yielded a sensor-assay potency score (higher = more potent) of 0.357. In the case of TATCCCTTGACAATTCTGCAGA, the sensor-assay potency score (higher = more potent) is reported as -0.562. In the case of TTTCATGGGATGTCGCTTGTTT, the sensor-assay potency score (higher = more potent) is reported as 0.0185. TAGCATTGGTCAACATTCTTGT gave a sensor-assay potency score (higher = more potent) of 0.089. Sequence TATATTCTTCAACAGCAGCTAG has a sensor-assay potency score (higher = more potent) of -0.667.
